From the OligoGym collection

Target: ARIH1
Test: pooled miR-30 sensor sort-seq; sequence = guide strand
Details: shRNA
Further: reference of the scale not given here.

Row | Sequence | sensor-assay potency score (higher = more potent)
1 | TTGTCTTGTACTTTCTGCTTTA | -0.218
2 | TTTAATTGCATGAGCACTCTAG | -0.104
3 | TTTAACAGTCGATTGCACTCTA | 0.745
4 | TACTTTCTGCTTTATATCCTGC | 0.014
5 | TTAACCACTTACATTTAACAGG | -0.703
6 | TTAACAGTCGATTGCACTCTAC | -0.996
7 | TATCCTGCAGAGAATCTTGGGA | 0.446
8 | TTAGGGTAGTTCAAGTAGCAGA | -0.412

Target: ARL3
Test: as above
Details: shRNA

Row | Sequence | sensor-assay potency score (higher = more potent)
9 | TTTTCAAAATAATTCTTCCAGT | -0.927
10 | TCTGGTGCACTTTTCAACTTGC | 0.321
11 | TTTGATGTTGAAACCCTGTGTA | 0.537
12 | TGATTGTACACTTTTGATGTTG | -0.736
13 | TTAGTTTTTCTTCCTCCAGTAA | -0.387
14 | TTACATATATAAGAATATCGGT | -0.321
15 | ATACATTCAGTTTAAAACCTTG | -0.514
16 | AATCTTTTTCTGTCTGCACTGT | -0.19
17 | AACCTTGTGATTGTACACTTTT | -0.441
18 | TAAGAATATCGGTATTTTCAAA | -1.26
19 | TTGTACACTTTTGATGTTGAAA | -1.03
20 | TTGTGATTGTACACTTTTGATG | -1.36
21 | TTTTTCTGTCTGCACTGTCGAT | -0.887
22 | TTGACATTTTTGCAGACCCAGT | -1.64
23 | AATTCTTCCAGTATGGTCTGAT | 0.17
24 | TACATATATAAGAATATCGGTA | -0.522
25 | TTCAGATGCAAGCTGCTTCAGA | -0.224
26 | TTGATGTTGAAACCCTGTGTAG | -0.924
27 | TTTTCTGTCTGCACTGTCGATT | -0.243
28 | TAATTCTTCCAGTATGGTCTGA | 0.485
29 | TTCAGTTTAAAACCTTGTGATT | -1.5
30 | TTTTGATGTTGAAACCCTGTGT | 0.456
31 | TTCAGAAGAGTGGTCTTGCCAG | -0.492

Target: ARL4D
Test: as above
Details: shRNA

Row | Sequence | sensor-assay potency score (higher = more potent)
32 | ACACTCTGGACAAACTCCTTGA | -0.682
33 | AAACTCCTTGAACTTGAGGCGG | -0.934
34 | TCCACCACAAACACTAGACCGT | -0.55
35 | TGATTCGGTGCAACTCCACCTT | 0.0703
36 | ACAAACACTAGACCGTCTGTCC | -0.415
37 | AACTCCTTGAACTTGAGGCGGT | -0.138
38 | TCGGTGTTGAAGCCTTTGGTGG | -1.59
39 | TAGACCGTCTGTCCGGCGGGTA | -1.34
40 | AACACTAGACCGTCTGTCCGGC | -0.396
